Compounds with a hit are over-represented: about 19% of the library has one in this group of screens.
HT1080 IDH1KD tx: kills HT-1080 cells with IDH1 knockdown | AID 686971 | HT-1080 IDH1 knockdown viability, ATP luminescence, 48 h | hit rate 2% among 360,000 | Potency, µM (titrated, usually from 46.1 µM), for inactives: at the highest dose activity, negative = toxicity, actives largely listed as cytotoxic;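 further: 0% = DMSO wells and -100% = cell-free medium wells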
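Cytotoxicity counter-line: IDH1KD HT-1080, 48 h, CellTiter-Glo. Curves classed by r2, magnitude and activity.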
DT40 TDP1 CPT: growth inhibition of DT40 Tdp1-/-;hTDP1 cells with camptothecin (screen for TDP1 inhibitors); AID 686979; hit rate 12% among 420,000; Potency, µM (titrated, usually from 46.2 µM), inactives show at the highest dose activity change, negative = growth inhibition, most hits filed as inhibitors; chicken DT40 Tdp1-/-;hTDP1 cells + 20 nM CPT, ATP luminescence, 48 h; further: nearly all actives have a fitted effect of over 55% in size
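Chicken DT40 Tdp1-/- cells stably complemented with human TDP1 were seeded at 400 cells/well in medium containing 20 nM camptothecin, exposed to pin-transferred compounds, and grown at 37 °C for at least 48 hr. Viability was read as ATP luminescence.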
KB-3-1 tox: kills parental KB-3-1 adenocarcinoma cells; KB-3-1 viability, CellTiter-Glo ATP luminescence, 72 h; hit rate 1.4% among 400,000; Potency, µM (series often up to 46.1 µM), actives largely listed as cytotoxic; further: nearly all actives have a fitted effect of over 60% in size
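KB-3-1 parental drug-naive adenocarcinoma cells in DMEM/10% FBS, incubated 72 h at 37 C with pin-transferred compounds across a concentration series. Viability by CellTiter-Glo luminescence; concentration-response curves fitted after normalization.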
KB-V1 MDR tox: kills drug-selected multidrug resistant KB-V1 cells; Potency, µM (doses to about 46.1 µM), hits mostly cytotoxic; KB-V1 MDR cells viability, CellTiter-Glo, 72 h; hit rate 3.4% among 400,000; further: nearly all actives have a fitted effect of over 60% in size
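Cytotoxicity toward P-gp-expressing KB-V1 cells was determined as loss of CellTiter-Glo luminescence after 72 h at 37 degrees C. Compounds were tested in quantitative HTS format across a concentration range, with curves fitted to normalized data.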
HT1080-NT tox: kills 2HG-producing HT-1080-NT fibrosarcoma cells | hit rate 1.6% among 360,000 | Potency, µM (series often up to 46.1 µM), inactives show at the top dose activity, negative = less viability, hits mostly cytotoxic | HT-1080-NT fibrosarcoma viability, CellTiter-Glo ATP luminescence, 48 h;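 further: NT is the 2HG producing partner of a matched IDH1 knockdown line; 0% = DMSO-treated cells and -100% = media-only wells without cells; nearly all actives have a fitted effect of over 55% in size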
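HT-1080-NT fibrosarcoma cells (2HG-overproducing), 750 cells/well in RPMI with 5% FBS, dosed after 2 h and incubated 48 h at 37C. CellTiter-Glo luminescence normalized to DMSO and no-cell wells; concentration-response curves fitted and classed.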
TDP1 cell noCPT: qHTS for Inhibitors of human tyrosyl-DNA phosphodiesterase 1 (TDP1): qHTS in cells in absence of CPT; DT40 Tdp1-/- hTDP1 cells, no CPT, ATP luminescence, 48 h; Potency, µM (series often up to 46.2 µM), for inactives: at the highest dose activity change, negative = growth inhibition, usual class: inhibitors; hit rate 15% among 420,000; AID 686978, 2013; further: nearly all actives have a fitted effect of over 55% in size
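Readout: luminescence from CellTiter-Glo after 30 min in the dark at RT. Cells: DT40 Tdp1-/- with stable hTDP1, 400/well. Exposure: compounds alone, ≥48 hr, 37 °C.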
Active calls of the source: *; i = inactive; ? = inconclusive; . = no result given; [ ] = another dose, or the depositor's remark. The call rests on the fitted dose curve; in most records, active means well fitted curve in the direction sought with a large enough effect; inconclusive means small, poorly fitted or top-dose-only effect, or another doubt; inactive means no such curve, though single readings can be large; an effect the other way counts as inactive or inconclusive. Unless noted, on the % scale 0 is the no-effect control and ±100 the full control effect; potency means the concentration at half of the fitted maximal effect.

SMILES | HT1080 IDH1KD tx | DT40 TDP1 CPT | KB-3-1 tox | KB-V1 MDR tox | HT1080-NT tox | TDP1 cell noCPT
COc1cc(NC(=O)c2cc3c(C)nc4ccccc4c3o2)cc(OC)c1OC | 2% | 8.2µM* | i | ? | 6% | 12µM*
OCC[C@@H]1C[C@H](O)[C@@H](O)[C@@]2(CCCc3ccccc3O2)O1 | 0% | -5% | i | i | -2% | -3%
CC1(C)CC2CN(C(=O)Cc3ccccc3)C(C)(C2)C1 (stereo not given) | -1% | ? | i | i | 2% | 16µM*
CCCC(=O)NCC(c1ccc2c(c1)OCO2)N1CCN(c2ccccc2)CC1 (stereo not given) | . | ? | i | i | . | ?
Cc1ccc(-c2n[nH]c3c2C(c2ccc(C(C)(C)C)cc2)NC3=O)cc1 (stereo not given) | . | -4% | i | i | . | -6%
COc1cccc(NC(=O)CN(C)C(=O)c2cn(-c3ccccc3)nc2-c2cccnc2)c1 | 0% | ? | i | ? | 0% | ?
O=C1c2ccccc2C(=O)N1c1cccc2cccnc12 | -2% | 1% | i | i | -4% | -8%
O=C(NCC1COc2ccccc2O1)c1ccc(F)c(S(=O)(=O)N2CCOCC2)c1 (stereo not given) | -4% | 18µM* | i | ? | -8% | ?
CC(=O)c1ccc(N2CCN(C(=S)Nc3cccc(Cl)c3)CC2)cc1 | 14% | -14% | i | 23µM* | 4% | ?
CCOc1ccc2oc(-c3ccccc3)c(C(=O)N(C)C)c2c1 | -10% | ? | i | i | -25% | 18µM*
O=C(NCCN1C(=O)S/C(=C\c2ccc(Cl)c(Cl)c2)C1=O)C1COc2ccccc2O1 (stereo not given) | 6% | ? | i | i | 2% | ?
CCc1cccc(CC)c1NC(=O)CCCSc1nc2ccccc2s1 | -22% | ? | ? | 12µM* | -3% | ?
O=C(NC1CCc2ccccc21)c1cc(COc2c(F)cccc2F)on1 (stereo not given) | -3% | -21% | i | ? | -3% | 0%
CN1CCC(N(C)C(=O)c2ccc(Cl)c(S(=O)(=O)N3CCOCC3)c2)CC1 | -1% | -28% | i | i | -5% | 0%
O=c1[nH]ncc(N/N=C\c2cccs2)c1Cl | -11% | 2% | ? | 3.3µM* | -4% | -28%
CCOC(=O)N1CCN(C(=O)c2ccc3c(c2)N(CC)CCS3)CC1 | 3% | ? | i | i | -11% | ?
O=C(c1c[nH]c2ccccc12)C(Cl)c1ccccc1 (stereo not given) | ? | 23µM* | i | ? | -29% | 21µM*
Fc1cccc(/C=N/Nc2nccnc2Cl)c1 | 15µM* | 12µM* | ? | 5.8µM* | 12µM* | 15µM*
OC[C@@H]1CN(CCN2CCOCC2)C[C@H](n2cnc3c(NC4CCC4)ncnc32)O1 | 17% | -7% | i | i | 0% | 7%
CCOc1cc(NS(=O)(=O)c2ccc(Cl)cc2)c(OCC)cc1NC(=O)CC(C)C | ? | 22µM* | i | 11µM* | ? | 18µM*
OC1CCCN(CC(O)COc2ccc(-c3ccccc3)cc2)C1 (stereo not given) | ? | ? | i | ? | ? | 23µM*
CCOC(=O)c1c(C)c(C(=O)NCc2cccs2)c(C)n1CC | 5% | -23% | i | 15µM* | ? | -18%

From PubChem
